Common to all, as to assay: NCI-60 one-dose screen, 48 h (100 = growth as untreated, 0 = no growth, -100 = all killed)
Assay [1] concerns NCI-H23 lung. As to conditions: 10 µM unless noted.
Assay [2] has as its system NCI-H226 lung. The note with it: 10 µM unless noted.
For assay [3], the system named is NCI-H322M lung. As to conditions: 10 µM unless noted.
The subject of assay [4] is NCI-H460 lung. As to conditions: 10 µM unless noted.
Assay [5] concerns HOP-92 NSCLC. As to conditions: 10 µM unless noted.
In assay [6] the test system is A549/ATCC NSCLC. As to conditions: 10 µM unless noted.
Assay [7] deals with 786-0 renal. As to conditions: 10 µM unless noted.
Assay [8] relates to COLO 205 colon. As to conditions: 10 µM unless noted.
The test system of assay [9] is DU-145 prostate. As to conditions: 10 µM unless noted.
Assay [10] deals with K-562 leukemia. The note with it: 10 µM unless noted.
Assay [11] deals with MALME-3M melanoma. As to conditions: 10 µM unless noted.
Assay [12] concerns MDA-MB-231 breast. The note with it: 10 µM unless noted.
Assay [13] has as its system RXF 393 renal. As to conditions: 10 µM unless noted.
The subject of assay [14] is SF-268 CNS. The note with it: 10 µM unless noted.
In assay [15] the test system is SF-295 CNS. The note with it: 10 µM unless noted.
For assay [16], the system named is SF-539 CNS. The note with it: 10 µM unless noted.
Assay [17] has as its system UACC-257 melanoma. As to conditions: 10 µM unless noted.
Assay [18] has as its system M14 melanoma. The note with it: 10 µM unless noted.
Assay [19] has as its system HOP-62 NSCLC. The note with it: 10 µM unless noted.
The subject of assay [20] is NCI-H522 lung. As to conditions: 10 µM.

Compounds without any hit were thinned out: in the full panel of roughly 83,000, 20% have a hit.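 Single-dose data. Exposure time 48 hours. Values below 10 considered active.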 A number with no mark means an inactive call. Activity calls are given as the source filed them.

Regarding `O=C(O)C1C(c2ccccc2)c2ccccc2C(O)C1CO` (stereo unspecified), the growth is 106% in [1]; 105% in assay [2]; 112% in assay [3]; 111% in [4]; 89.1% in assay [5]; 111% in assay [6]. Moreover, the growth in [7] is 107%; in assay [8] it was 99.7%; in [9], 136%; in [10], 111%; in assay [11], 146%; in assay [12] it was 94.9%. Also, the growth in assay [13] is 123%; in assay [14], 116%; in assay [15], 120%; in [16], 99.7%; in assay [17], 98.9%; in assay [18] it was 99.5%.
Regarding `COc1ccc(CNC(=O)c2c(C)n([O-])c3cc(F)c(F)cc3[n+]2=O)cc1`, the growth in [1] is 41.9%; in assay [2], 99.6%; in assay [3], 97.1%; in assay [19], 107%; in assay [5], 89.1%; in [7], 92.9%. For the same compound, the growth in assay [8] was 131%; in [10], 46.5%; in [11], 111%; in [12], 76.3%; in assay [14] it was 88.7%; in assay [15], 57.1%. For the same compound, the growth is 96.9% in [16], 98% in [17] and 90.5% in [18].
With `O=C(Nc1ccccc1)P(=O)(O)c1ccccc1`, the growth in assay [1] was 94%; in assay [2], 91.2%; in assay [3], 119%; in assay [4], 105%; in assay [5], 78.1%; in [20], 102%. Moreover, the growth in [7] was 110%; in [8], 114%; in assay [9], 108%; in assay [10], 95.7%; in assay [11], 123%; in [12], 100%. The growth in [13] was 105%; in assay [14], 98.5%; in [15] it was 122%; in [16], 90.2%; in assay [17] it was 96.5%; in assay [18], 103%.
For the compound `O=Nc1c2cccnc2n2nnc3ccc(Cl)cc3c12`, the growth in assay [1] is 66.4%; in assay [2], 85.9%; in assay [3] it was 107%; in [4], 27.7%; in assay [5], -40.5% (active); in assay [7], 59%. The growth in assay [9] was -10.6% (active); in assay [11] it was 23.7%; in [12], 13.9%; in assay [14], 48.7%; in assay [15], 90.3%; in assay [16], 91.4%. Besides, the growth in assay [17] was 28.6%; in assay [18], 81.5%.
Take `CCOC(=O)OCC(=O)[C@@]1(O)CC[C@H]2[C@@H]3CCC4=CC(=O)CC[C@]4(C)[C@H]3[C@@H](O)C[C@@]21C`: the growth in assay [1] was 111%; in [2], 70.1%; in [3] it was 99.2%; in [4], 102%; in assay [5], 72.5%; in assay [6] it was 74.2%. The growth is 108% in assay [7]; 104% in assay [8]; 101% in assay [9]; 111% in assay [10]; 75.7% in [11]; 98.2% in assay [12]. Besides, the growth was 127% in assay [13]; 94% in [14]; 129% in assay [15]; 91.3% in assay [16]; 93.4% in [17]; 90.7% in [18].
Regarding `CC(=O)Nc1ccc(C(=O)COc2cccc(/C=C3\CCc4ccccc4C3=O)c2)cc1`, the growth in [1] is 84.4%; in [2] it was 70.7%; in [3], 105%; in assay [4], 97.1%; in assay [5], 70.8%; in assay [20] it was 63.1%. Also, the growth was 92.9% in assay [7]; 130% in assay [8]; 36.8% in assay [10]; 19.6% in [11]; 90% in [12]; 90.1% in assay [14]. Moreover, the growth in assay [15] was 486%; in assay [16], 96.7%; in assay [17] it was 89.8%; in assay [18], 104%.
Turning to `CC[n+]1c(/C=C/c2ccc(N3CCCC3)cc2)cccc1/C=C/c1ccc(N2CCCC2)cc1`, the growth in assay [1] is -67.9% (active); in assay [2], -65.7% (active); in assay [3] it was -86.7% (active); in assay [5], -73.3% (active); in [20], -83.2% (active); in [7], -82.3% (active). Moreover, the growth in assay [8] was -83.1% (active); in assay [9], -97.4% (active); in assay [10] it was 8.88% (active); in assay [11], -82.2% (active); in assay [12] it was -80.6% (active); in assay [13] it was -93.7% (active). Also, the growth in assay [14] is -90.3% (active); in assay [15], -76.9% (active); in assay [16], -87.2% (active); in [17] it was -92.5% (active); in assay [18], -65.3% (active).
In the case of `Clc1ccc2c(c1)C(Br)c1cc(Cl)cc(Cl)c1-2` (stereo unspecified), the growth in assay [1] is 14.8%; in assay [2] it was 14.4%; in assay [3], 81.4%; in assay [4], 99.9%; in assay [5], 53.5%; in assay [6] it was 98.4%. The growth in assay [7] is 84.9%; in [8], 103%; in assay [9], 109%; in [11] it was 45.1%; in assay [12], 75.6%; in [14] it was 98.3%. The growth in assay [15] was 101%; in assay [16], 81.6%; in assay [18], 34.8%.

The values above are taken from PubChem BioAssay (NCI).
